PubChem BioAssay (NCI)
About 83,000 compounds went through this panel and 20% of them were active in at least one assay; those are over-represented in the sample as a whole.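 Plates (96-well) were seeded with cells, treated with compound at one concentration, and incubated for 48 hours before percent growth was determined.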 Unmarked numbers belong to inactive results. Calls of active or inactive are those of the source. The calls were made as follows: active = growth percent below 10; inactive = the rest.

What was measured:
Assay in all cases: NCI-60 one-dose screen, 48 h (100 = growth as untreated, 0 = no growth, -100 = all killed)
Details in all cases: 10 µM unless noted
SK-MEL-2 melanoma = test system: SK-MEL-2 melanoma
EKVX NSCLC = test system: EKVX NSCLC
SN12C renal = test system: SN12C renal
UO-31 renal = test system: UO-31 renal
TK-10 renal = test system: TK-10 renal
ACHN renal = test system: ACHN renal
CAKI-1 renal = test system: CAKI-1 renal
A498 renal = test system: A498 renal
CCRF-CEM leukemia = test system: CCRF-CEM leukemia
MOLT-4 leukemia = test system: MOLT-4 leukemia

| Compound | growth (SK-MEL-2 melanoma) | growth (EKVX NSCLC) | growth (SN12C renal) | growth (UO-31 renal) | growth (TK-10 renal) | growth (ACHN renal) | growth (CAKI-1 renal) | growth (A498 renal) | growth (CCRF-CEM leukemia) | growth (MOLT-4 leukemia) |
| --- | --- | --- | --- | --- | --- | --- | --- | --- | --- | --- |
| O=C1NC(=O)C(CC(=O)n2c(-c3ccccc3)nc3ccccc32)C(=O)N1 | 101% | 93.6% | 99.5% | 79.6% | 116% | 101% | 90.5% | 63.6% | 104% | 108% |
| COc1ccc(OCC(=O)Nc2ccc(-c3nc4ccccc4s3)cc2C)cc1 | 94.1% | 65% | 88.8% | 44.7% | 64.9% | 99.4% | 78.4% | 101% | 89.6% | 55.9% |
| Fc1ccc(Cc2ccc(F)cc2)cc1 | 111% | 105% | 95.7% | 79.7% | 101% | 104% | 94.8% | 99.7% | 107% | 94.5% |
| O=c1c2c3c(sc2n2c(CCl)nnc2n1Cc1ccccc1)CCCC3 | -83.1% (active) | -35.4% (active) | -82.8% (active) | -83.2% (active) | -93.6% (active) | -100% (active) | -100% (active) | 92.5% | – | -18.4% (active) |
| Nc1nc(SCc2ccccc2)c2ncn(C3CCCC3)c2n1 | 94.6% | 99.6% | 107% | 89.9% | 125% | -81.5% (active) | 102% | 102% | 96.3% | 113% |
| CC1=CC(=O)CC(C)(C)[C@@]1(O)/C=C/[C@@H](C)O | 112% | 91.6% | 105% | 95.3% | 108% | 109% | 97.2% | 94.1% | 104% | 108% |
| O=C1CCc2c(sc3[nH]c(=S)n(Cc4ccccc4)c(=O)c23)C1 | -15.4% (active) | 13.9% | 7.15% (active) | -4.69% (active) | 29.6% | 21.8% | 24.1% | 57.6% | 4.68% (active) | 28.8% |
| CC(=O)Nc1ccc2c(c1)c(NC(C)=O)nn2C(=O)Nc1ccc(Cc2ccccc2)cc1 | 12.9% | 71.3% | 82.9% | 68.2% | 85% | 65.8% | 49.2% | 90.6% | 89.8% | 93.6% |
| CCOC(=O)C(C#N)C1CCCCC1 (configuration not stated) | 107% | 94.9% | 79.6% | 91.1% | 91.5% | 99.4% | 75.5% | 117% | 87.2% | 79.3% |
| COc1ccc2nc3cc(Cl)ccc3c(NCCNCC(O)CO)c2c1 (configuration not stated) | 27.9% | 42% | 5.37% (active) | 48.9% | 32.3% | 26.8% | 71.9% | 8.45% (active) | 25% | 12.7% |
| CC/C=C\C[C@H](O)C/C=C1/C(=O)C=C[C@@H]1C/C=C\CCCC(=O)NC(C)C | 28.8% | 28.4% | -11.1% (active) | -61.8% (active) | -0.347% (active) | -82.5% (active) | -0.696% (active) | 98.5% | -13% (active) | -17.7% (active) |
| C=C1CCC2C3(C)COC(c4ccc(OC)cc4Br)OC3CCC2(C)C1/C=C/C1=CCOC1=O (configuration not stated) | 81.2% | 44.2% | 79.8% | 54.2% | 83.9% | 81.1% | 74.3% | 72.2% | – | 55.7% |
| Nc1cccc(NC(=O)C(=O)Nc2cccc(N)c2)c1 | 97.6% | 94% | 88.6% | 84.4% | 122% | 85.8% | 78.1% | 89.6% | 97.9% | 98.1% |
| CCC(c1ccccc1)C(CC)c1ccc(O)c(O)c1 (configuration not stated) | 94.3% | 107% | 91.9% | 74.2% | 106% | 95.9% | 101% | 110% | – | 73.8% |
